Bioassay records as filed in PubChem.
SKN-1 inh – blocks SKN-1 activity in C. elegans; C. elegans VP596 Pgst-4::GFP/RFP ratio, acrylamide-induced, 24 h; inhibition, % at 21.8 µM; 0.49% of 360,000 active;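 active means interference check ratio from 0.5 to 1.5 plus GFP to RFP signal ratio inhibition reaching or exceeding a fixed threshold, cut at about 30% in these data, passing the limit was not always enough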
MEKK2 WT-MEK5 – raises or lowers MEK5 binding to wildtype human MEKK2 PB1 domain. bead flow cytometry, Alexa488-MEK5 binding to MEKK2 WT; actives lie on both sides. 1.1% of 290,000 active. Q9Y2U5. binding response (% of control), % at 10 µM; in the data active means binding response below about 67% or above about 130%
MEKK2 mut-MEK5 – signal of MEK5 binding to mutant human MEKK2 PB1 domain; percent response, % at 10 µM; AID 1530; 0.35% of 290,000 active; bead flow cytometry, Alexa488-MEK5 binding to MEKK2 mutant; in the data active means percent response above about 24%, passing the limit was not always enough
MEKK3 PB1 HTS – raises or lowers MEK5 binding to the human MEKK3 PB1 domain | bead-based flow cytometry, Alexa488-MEK5 binding to MEKK3; actives lie on both sides; 0 = blocked by unlabeled MEK5, 100 = vehicle | Q99759 | 1.4% of 290,000 active | binding response (% of control), % at 10 µM;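 active means binding response more than 3 SD above or below the average of its plate-row segment, actives on both sides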;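 further: Alexa488 bead fluorescence after subtracting the streptavidin-only scavenger bead signal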
CendR NRP1 mod – NRP-1/CendR interaction modulation | 0.85% of 360,000 active | FAM-RPARPAR peptide binding to NRP-1, fluorescence polarization | inhibition, % at 25 µM;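 active means inhibition or corrected inhibition above about 18%, plus a signal ratio from 0.5 to 1.5, limit read from the data, passing the limit was not always enough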
Target sequence (O14786 whole entry, looked up): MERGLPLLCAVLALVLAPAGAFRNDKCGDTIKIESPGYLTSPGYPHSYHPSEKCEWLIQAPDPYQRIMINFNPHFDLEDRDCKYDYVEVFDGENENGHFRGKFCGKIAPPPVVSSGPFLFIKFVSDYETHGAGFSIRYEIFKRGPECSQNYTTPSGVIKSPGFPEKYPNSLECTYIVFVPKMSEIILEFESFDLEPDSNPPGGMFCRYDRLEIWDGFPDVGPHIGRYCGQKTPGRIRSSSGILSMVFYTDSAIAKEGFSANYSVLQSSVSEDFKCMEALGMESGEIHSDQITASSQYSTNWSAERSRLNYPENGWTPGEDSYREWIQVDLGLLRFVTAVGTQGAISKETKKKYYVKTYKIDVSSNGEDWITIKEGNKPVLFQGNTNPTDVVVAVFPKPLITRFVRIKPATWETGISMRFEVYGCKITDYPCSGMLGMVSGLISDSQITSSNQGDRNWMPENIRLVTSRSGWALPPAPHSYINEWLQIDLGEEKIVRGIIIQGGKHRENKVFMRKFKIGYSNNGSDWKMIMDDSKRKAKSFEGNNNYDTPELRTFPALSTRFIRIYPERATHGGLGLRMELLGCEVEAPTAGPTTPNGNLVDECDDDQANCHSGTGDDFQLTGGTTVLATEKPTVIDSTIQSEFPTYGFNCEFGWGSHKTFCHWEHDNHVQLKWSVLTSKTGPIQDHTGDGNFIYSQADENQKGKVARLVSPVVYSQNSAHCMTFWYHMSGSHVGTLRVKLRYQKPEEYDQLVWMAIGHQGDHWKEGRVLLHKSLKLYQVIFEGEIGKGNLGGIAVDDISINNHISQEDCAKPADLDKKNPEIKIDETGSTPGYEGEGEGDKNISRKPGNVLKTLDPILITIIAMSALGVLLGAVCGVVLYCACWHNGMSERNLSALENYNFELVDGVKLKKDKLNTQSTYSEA
MEKK2wt confirm – raises or lowers MEK5 binding to wildtype human MEKK2, retest. shares compounds with MEKK3 PB1 HTS. bead flow cytometry, Alexa488-MEK5 binding to MEKK2 WT; actives lie on both sides. binding response (% of control), % at 10 µM. 2.4% of 5,900 active; in the data active means binding response below about 16% or above about 210%; inactive means in between
MEKK2mut confirm – signal of MEK5 binding to mutant human MEKK2, retest. shares compounds with MEKK3 PB1 HTS. AID 1893. percent response, % at 10 µM. 2% of 5,900 active. bead flow cytometry, Alexa488-MEK5 binding to MEKK2 mutant; in the data active means percent response mostly above about 71%, no sharp cut-off; inactive means mostly below about 38%;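 further: higher means compound restores mutant binding toward wildtype level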
MEKK3 confirm – MEKK3-MEK5 PB1 inhibition, single concentration confirmation. shares compounds with MEKK3 PB1 HTS. bead flow cytometry, Alexa488-MEK5 binding to MEKK3; active compounds read low. binding response (% of control), % at 10 µM. 1.8% of 5,900 active. AID 1894;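 active means binding response below 72% of control, or above a set upper limit, though filed actives all read lower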;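 further: 100% = DMSO only wells and 0% = binding blocked by excess unlabeled MEK5; lower values mean stronger disruption of MEK5 binding to MEKK3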
An asterisk follows results filed as active; / = not tested or not shown; [ ] = another dose, or the depositor's remark. Sampled rows, rich in hits. Any-hit rate of the full collection: about 3.2%.

SMILES	SKN-1 inh	MEKK2 WT-MEK5	MEKK2 mut-MEK5	MEKK3 PB1 HTS	CendR NRP1 mod	MEKK2wt confirm	MEKK2mut confirm	MEKK3 confirm
C/C(=N/NC(=O)c1ccc(O)cc1)c1cccc([N+](=O)[O-])c1	0	108	4	103	14	/	/	/
CCCCN1CN(Cc2ccccc2)CNC1=S	1	96	-1	108	-6	/	/	/
CCOC(=O)CSc1cc(=O)n(CC)c2ccccc12	32	123	8	129*	-16	100	3	103
CN(C)CCCNc1nc(-c2ccc(Cl)cc2)nc2ccccc12	19	141*	16	111	-3	134	15	106
Cc1ccc(N(C(=O)CS(=O)CC(=O)Nc2ccc(F)cc2)C(C(=O)NC2CCCCC2)c2ccco2)cc1 (stereo not drawn)	4	105	0	132*	5	99	7	102
CC(/C=N/N1CCN(c2ccccc2)CC1)=C\c1ccco1	-4	98	2	101	-5	/	/	/
CC(C)(C)NCc1cc(Cl)ccc1OCc1ccccc1F	5	70	-22	75*[inhibitor]	7	101	0	99
O=C(CNCCC1=CCCCC1)Nc1ccc(N2CCCCCC2)cc1	30	188*	29	105	10	194	56	112
O=C(OC1CC2CC1[C@H]1CCCCN1C2=O)N1CCN(S(=O)(=O)c2ccccc2)CC1 (stereo partly drawn)	13	/	/	/	3	/	/	/
CSc1cccc(NC(=S)N(CCCN2CCCC2)Cc2cccs2)c1	-6	119	6	104	5	/	/	/
CC(=O)c1cc2c(cc1NS(=O)(=O)c1ccccc1)OCO2	-11	97	0	104	-3	/	/	/
CCOC(=O)C1CCCN(C(=O)c2[nH]c(C(F)(F)F)nc2-c2ccccc2)C1 (stereo not drawn)	8	/	/	/	-9	/	/	/
O=C(NCC[C@H]1CC[C@H](NS(=O)(=O)c2ccccc2F)[C@@H](CO)O1)c1ccc(F)cc1	-7	/	/	/	2	/	/	/
Cc1ccccc1Cc1c(C)nc2nc(SCC(=O)NCc3ccco3)nn2c1C	-12	118	4	116	-2	/	/	/
CC1CN(c2ccc([N+](=O)[O-])c(NCCOc3ccc(Cl)cc3)c2)CC(C)N1 (stereo not drawn)	9	222*	48*	109	-5	163	31	103
O=C(NC1CC2CCCC(C1)N2C(=O)Nc1ccc(Cl)c(C(F)(F)F)c1)C1CC1 (stereo not drawn)	11	94	-6	96	3	/	/	/
Cc1cc(SCC#N)nc2ccccc12	4	104	3	100	21	/	/	/
O=C(NCCCN1CCCCCC1)c1ccc(CS(=O)(=O)Cc2ccccc2F)o1	-14	200*	28*	83	30*	179	41	75
COC(=O)c1sccc1NC(=O)c1ccccc1	15	94	-2	97	-4	/	/	/
CN(C)CC/C=C1\c2ccccc2Sc2ccc(Cl)cc21	-19	164*	17	72*[inhibitor]	-4	136	16	99
CCOC(=O)c1ccc(NC(=O)c2ccc(NC(=O)c3ccccc3)cc2)cc1	0	101	6	104	7	/	/	/
CCC(C)NC(=O)C1CCN(c2nc(OC)nc(OC)n2)CC1 (stereo not drawn)	1	-1.0*[inhibitor]	-4	0.0*[inhibitor]	4	230*	76*	114
COc1ccc(/C=N/NC(=O)CCc2n[nH]c(=O)[nH]c2=O)cc1OC	1	106	0	129*	-10	110	14	108
CCCCCCCCN1C(=O)[C@H](CC(=O)NCCC(C)C)C[C@@]2(C(=O)OC)CCCCC=C12	-2	/	/	/	-9	/	/	/
O=c1[nH]c(SCC2CCCCO2)nc2ccccc12 (stereo not drawn)	2	93	-4	73*[inhibitor]	-18	103	10	105
SMILES	SKN-1 inh	MEKK2 WT-MEK5	MEKK2 mut-MEK5	MEKK3 PB1 HTS	CendR NRP1 mod	MEKK2wt confirm	MEKK2mut confirm	MEKK3 confirm
Cc1nn(CCOc2ccccc2)c(=O)n1-c1ccc(Cl)cc1	1	123	4	141*	1	102	-1	103
CN(C)c1ccc(/C=C/c2cccc[n+]2[O-])cc1	18	99	-4	99	-43	/	/	/
Cc1cc(C2=NNC(=NCCc3ccccc3)SC2)c(C)n1CC1CCCO1 (stereo not drawn)	6	150*	24	105	14	135	27	100
Cc1cc2c(=O)n(Cc3ccco3)c(SCC(=O)NCc3ccco3)nc2s1	5	2.0*[inhibitor]	-21	2.0*[inhibitor]	-10	100	11	102
CN(C)c1ccc(/C=C/c2ccc3c4ccccc4ccc3[n+]2-c2ccccc2)cc1	83	41*	-33	18*[inhibitor]	-78	138	56	81
OCC1(CCOc2ccccc2)CCN(CC2=Cc3cc(Cl)ccc3OC2)CC1	4	153*	7	109	-6	137	15	107
COc1ccc(C2CC(Cn3cc(C#N)c(=O)n(C)c3=O)ON2C)cc1 (stereo not drawn)	-6	94	-5	101	-1	/	/	/
O=C(/C=C/c1cccc([N+](=O)[O-])c1)NCCSCc1ccc(Cl)cc1	16	109	0	144*	-7	96	-4	105
CCC(C)N=C1SCC(C)(/C=N/O)S1 (stereo not drawn)	1	135*	6	128*	-3	91	-5	95
Cc1ccc2sc(N(CCCN(C)C)C(=O)c3ccc(Br)s3)nc2c1C	-5	479*	218*	140*	11	180	60	110
COc1ccc(C(=O)N(CC2CCCO2)C(C(=O)NC2CCCC2)c2ccc(Cl)cc2)cc1OC (stereo not drawn)	12	99	1	103	8	/	/	/
CCn1c(C)c(C2=CCN(S(=O)(=O)c3ccc(C)cc3)CC2)c2ccccc21	63	6.0*[inhibitor]	1	85	-97	104	5	103
C=CCNCCOc1cccc(Br)c1	-1	106	0	113	4	/	/	/
O=C(Nc1ccc(N2CCOCC2)cc1)C1CCCCC1	0	78	-3	82*[inhibitor]	-8	100	-1	105
CCCc1c(Cc2cccc(F)c2)ncn1Cc1cccc(-c2ccccc2)c1	-10	/	/	/	-10	/	/	/
